Data from the supplement of paper PMC5940239.

What follows are compounds tested on Madurella mycetomatis MM55 (assay: percent growth relative to solvent control; higher = less inhibition, active = 20 or less). Conditions: 100 µM; 7 days.

Row | Compound | percent growth
1 | COc1ccc2nc(C)cc(OCC(=O)Nc3ccccc3OC)c2c1 | 72.5% (inactive)
2 | COc1ccc2nc(C)cc(OCC(=O)NCc3ccccc3)c2c1 | 83.4% (inactive)
3 | O=C(NCc1cc(Cl)cc(Cl)c1)c1c(C(F)(F)F)nc2ccccn12 | 107% (inactive)
4 | Cc1nn2c(O)c3c(nc2c1-c1ccc(F)cc1)CCCC3 | 113% (inactive)
5 | Cc1cc(Nc2ccc(C(F)(F)F)cc2)n2ccnc2n1 | 77.4% (inactive)
6 | CC(=O)NC[C@H]1CN(c2ccc(N3CCSCC3)c(F)c2)C(=O)O1 | 94.5% (inactive)
7 | O=C(Nc1ccccc1-c1nc2c(C(=O)O)cccc2o1)c1ccccc1 | 94% (inactive)
8 | COc1ccccc1C(C)NCC(=O)Nc1cc(C(F)(F)F)ccc1Cl (stereo unspecified) | 28.7% (inactive)
9 | N#Cc1nc(-c2ccccc2F)oc1NCCc1ccccc1 | 56.7% (inactive)
10 | CC(C)C(C(=O)Nc1ccc(S(=O)(=O)N(C)C)cc1)c1ccc(Cl)cc1 (stereo unspecified) | 121% (inactive)
11 | CC1CS(=O)(=O)CCN1/N=C/c1ccc([N+](=O)[O-])o1 (stereo unspecified) | 96.8% (inactive)
12 | CS(=O)(=O)Cc1nc2ccccc2oc1=O | 87.9% (inactive)
13 | COc1ccc(-c2cncc3ccc(C(=O)NCCCn4ccnc4)nc23)cc1 | 109% (inactive)
14 | CCCCc1ccc(NC(=O)Nc2ccc(O[C@H]3CCCC[C@@H]3N(C)c3ccccc3)c(F)c2)cc1 | 122% (inactive)
15 | CC1(C)Cc2c(c(N3CCOCC3)nc3snc(Br)c23)CO1 | 78.9% (inactive)
16 | COc1ccc(Oc2ccc([C@@H](C)N(C)c3ncc4c(N)nc(N)nc4n3)cc2)cc1 | 0.491% (active)
